# Inconclusive results are not listed. Values without a mark were called inactive. Active and inactive are the calls of the source. Calls come from the whole dose curve.
# Assay: p53 small molecule agonists, cell-based qHTS assay with human liver microsomes (AID 1963577);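 for activation: p53 response element beta-lactamase reporter cells with liver microsomes plus NADPH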
# Details: HCT-116 p53RE-bla with human liver microsomes, ratio, 16 h; series mostly up to 66 µM; activation: at the top concentration
# Excerpt: National Center for Advancing Translational Sciences [NCATS]
# Division of Preclinical Innovation [DPI]
# U.S. Environmental Protection Agency [EPA]
# National Institutes of Environmental Health Sciences [NIEHS]
# National Toxicology Program [NTP]
# U.S. Food and Drug Administration [FDA]
# p53, a tumor suppressor protein, is activated following cellular insult, including DNA damage and other cellular stresses. The activation of p53 regulates cell fate by inducing DNA repair, cell cycle arrest, apoptosis, or cellular senescence. The activation of p53, therefore, is a good indicator of DNA damage and other cellular stresses. […] The activation of the reporter gene under culture conditions can be detected by fluorescence intensity.
# Tox21 Assay Protocol Summary:
# The p53RE-bla cells were dispensed at 4,000cells/3ul/well in 1536-well black-clear bottom plates. After the assay plates were incubated at 37 C, 5% CO2 incubator for 5 hours, 23 nL of compounds dissolved in DMSO, positive controls or DMSO only was transferred to the assay plate. Following compound addition, 3 uL of human liver microsomes (XenoTech, Kansas City, KS) at final concentration of 0.5 mg/mL and 1uL of Beta-Nicotinamide adenine dinucleotide 2-phosphate (NADPH) at final concentration of 0.5 mg/mL were transferred to the assay plate. The plates were incubated at 37 C for 16 hours. 1 uL of LiveBLAzer detection mixture was added to each well and the plates were incubated at room temperature in the dark for 2 h.
# % is set by controls: 0 for no effect and ±100 for the full control effect; potency is the fitted concentration of half-maximal effect.
Compound,Potency,activation
C#CCOS(=O)OC1CCCCC1Oc1ccc(C(C)(C)C)cc1 (stereo not given),inactive,
C#CCO,,-0.096%
[O]=[Cr][O][Cr]=[O],,1.71%
CN1CSC(=S)N(C)C1,inactive,
Cc1cc(-c2ccc(N)c(C)c2)ccc1N,inactive,
O=S1OCC2C(CO1)C1(Cl)C(Cl)=C(Cl)C2(Cl)C1(Cl)Cl (stereo not given),inactive,
CC(C#N)CCC#N (stereo not given),inactive,
O=C(Cl)/C=C/C(=O)Cl,,2.95%
C[C@]12CC[C@H]3[C@@H](CC=C4C[C@@H](O)CC[C@@]43C)[C@@H]1CC[C@@H]2O,,-3.51% [at 30.3 µM]
CCCCOC(=O)c1ccccc1C(=O)O,,7.51%
COC(=O)C(Br)CBr (stereo not given),,1.33%
Cc1ccc(C(=O)Cl)cc1,,8.73%
C=CC(=O)OC(C)(C)C,,-3.25%
CN(C)CCc1ccc(O)cc1,,-0.636% [at 30.3 µM]
Cc1ccc(N)cc1N,inactive,
ClCCBr,inactive,
COC(=O)Nc1nc2ccccc2[nH]1,inactive,
C=CCN1CC[C@]23CCCC[C@H]2[C@H]1Cc1ccc(O)cc13,,-6.65% [at 30.3 µM]
CCC(=O)O[C@@H]1C=C2CCC3C(CCC4(C)C3CC[C@@H]4OC(=O)CC)C2CC1 (stereo not given in full),,3% [at 30.3 µM]
Cc1ccc(O)c(C)c1,,0.428%

Compound,Potency,activation
CC(C)C1(C)N=C(c2ncccc2C(=O)O)NC1=O (stereo not given),,-5.85%
Nc1ccc2ccccc2c1,inactive,
Cc1ccc(N)cc1C,,-0.544%
O=Cc1ccc(Cl)cc1Cl,,1.31%
CSc1nnc(C(C)(C)C)c(=O)n1N,inactive,
CCCCN(CC)c1c([N+](=O)[O-])cc(C(F)(F)F)cc1[N+](=O)[O-],inactive,
C[C@H]1C(=O)O[C@@H]2CCN3CC=C(COC(=O)[C@](C)(O)[C@]1(C)O)[C@H]23,inactive,
CCOC(=O)c1cncn1C(C)c1ccccc1 (stereo not given),,-3.41% [at 30.3 µM]
CCCCOC(=O)c1ccccc1C(=O)OCc1ccccc1,inactive,
OCCOc1ccccc1,inactive,
ClC1=C(Cl)C2(Cl)C3C(Cl)C(Cl)CC3C1(Cl)C2(Cl)Cl (stereo not given),inactive,
CC1(C)C(C=C(Cl)Cl)C1C(=O)OC(C#N)c1cccc(Oc2ccccc2)c1 (stereo not given),inactive,
CC1(C)C(C=C(Cl)Cl)C1C(=O)OC(C#N)c1ccc(F)c(Oc2ccccc2)c1 (stereo not given),,-6.92%
N#Cc1ccc(O)cc1,,-6.81%
O=C(O)CC(O)(CC(=O)O)C(=O)O,inactive,
C=C(C)C(=O)OCC1CO1 (stereo not given),inactive,
C#CCOC(C(=O)OCCN(C)C)(c1ccccc1)c1ccccc1,,-2.48% [at 30.3 µM]
C=CC=O,,-0.822%
COP(=O)(OC)C(O)C(Cl)(Cl)Cl (stereo not given),1460 nM (active),
O=C(O)CCCOc1ccc(Cl)cc1Cl,,-4.78%

# Source: PubChem BioAssay (Tox21)
